Pf growth 48h – Primary qHTS for delayed death inhibitors of the malarial parasite plastid, 48 hour incubation | P. falciparum luciferase growth in erythrocytes, 48 h | Potency, µM (top dose mostly 28.7 µM), for the others: at the top dose activity change, negative = inhibition, usual class: inhibitors | 310,000 tested, 5.9% active; further: potency means the concentration at half of the fitted maximal effect
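Growth was read as firefly luciferase luminescence after a 48 h, 37 C, 5% CO2 exposure of compounds to reporter-bearing P. falciparum cultures (0.1% parasitemia, 2% hematocrit final) in Albumax-supplemented RPMI 1640.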
LASV entry inh – qHTS for Inhibitors of binding or entry into cells for Lassa Virus; Potency, µM (series often up to 37.9 µM), inactives show at the top dose activity change, negative = inhibition, usual class: inhibitors; Lassa virus pseudotype entry inhibition, cell reporter; 300,000 tested, 1.2% active; AID 540256, 2011; calls by dose curve; tested in HEK293 cells; further: potency means the concentration at half of the fitted maximal effect; nearly all actives have a fitted effect of over 50% in size
HCMV inh – qHTS Assay for inhibitors of the human cytomegalovirus (HCMV); activity change, negative = inhibition, % at 57.5 µM; HFF cells, HCMV-luciferase reporter, 72 h; active compounds read low; AID 1259415, 2018; 410,000 tested, 4.5% active; in the data active means activity change below about -60%; inconclusive means no clear call, values can overlap the other calls; inactive means above about -39%
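Steps: HFFs plated, 16 h 37C; compounds added; HCMV-luciferase added to MOI 1 PFU/cell; 72 h 37C; OneGlo reagent, 5 min room temperature; luminescence read, normalized to controls.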
Marburg entry inh – qHTS for inhibitors of binding or entry into cells for Marburg Virus; AID 540276, 2011; Potency, µM (titrated, usually from 37.8 µM), for the others: at the top dose activity change, negative = inhibition, hits mostly inhibitors; 300,000 tested, 1.8% active; Marburg virus pseudotyped entry inhibition, cell reporter; calls by dose curve; tested in HEK293 cells; further: potency means the concentration at half of the fitted maximal effect
Pf growth 96h – Primary qHTS for delayed death inhibitors of the malarial parasite plastid, 96 hour incubation. P. falciparum luciferase reporter growth, 96 h. Potency, µM (titrated, usually from 28.7 µM), inactives show at the highest dose activity change, negative = inhibition, hits mostly inhibitors. 320,000 tested, 6.9% active. AID 504834, 2011; further: potency means the concentration at half of the fitted maximal effect
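Two-generation exposure (96 h) targets delayed-death phenotype. Reporter parasites carrying integrated firefly luciferase, in red cells at 2% hematocrit and 0.05% parasitemia final, kept at 37 C, 5% CO2; luminescence loss indicates inhibition.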
HCV inh – qHTS Assay for Inhibitors of Hepatitis C Virus (HCV) | Huh7.5.1 HCVcc-Cre infection, luciferase reporter, 44 h | Potency, µM (series often up to 41.8 µM), for inactives: at the highest dose activity change, negative = inhibition, hits mostly inhibitors | 340,000 tested, 3.4% active; further: potency means the concentration at half of the fitted maximal effect
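Cells (1,000/well) were plated 4 h before compound, then infected with HCVcc-Cre virus (~0.5 moi). After 44 h further culture, infection was read as luciferase luminescence following a 15 min substrate incubation at room temperature.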
* = called active by the depositor; ! = not confirmed by another sample; [ ] = dose if it differs, or a comment. Most compounds without a hit are left out; they make up all but 14% or so of the library. Unless noted, the call rests on the fitted dose curve; in most records, active means well fitted inhibition curve with a large enough effect; inconclusive means small, poorly fitted or top-dose-only effect, or another doubt; inactive means no such curve, though single readings can be large or run the other way. On the % scale 0 is the no-effect control and ±100 the full control effect.

For Cc1cccc(Cn2cnc3ccccc32)c1 the results were LASV entry inh -0.1%, HCMV inh -14.9, Marburg entry inh inconclusive, Pf growth 96h inconclusive and HCV inh -14.4%.
For CC(=O)c1ccc(NC(=O)c2sc(-n3nc(C)c(Cc4ccc5c(c4)OCO5)c3C)nc2C)cc1 the results were LASV entry inh 14.0%[46.1 µM], HCMV inh 22.4 and Marburg entry inh 10.5%[46.1 µM].
For COc1ccc(S(=O)(=O)/N=C2/C=CC(=O)C(C)=C2C)cc1 the results were Pf growth 48h inconclusive, LASV entry inh -9.0%, Marburg entry inh inconclusive, Pf growth 96h inconclusive and HCV inh 12.6µM*.
Screening CN(C)C(=O)CCc1ccc2c3c([nH]c2c1)[C@]1(C)[C@@H](C(=O)N2CCCCC2)C[C@H](CC(=O)NCC24CC5CC(CC(C5)C2)C4)C(=O)N1CC3 returned HCMV inh -90.1*, Marburg entry inh 0.3% and HCV inh -22.2%.
Cn1c(=O)c2c(nc(Cl)n2CC(=O)NC2(C#N)CCCCC2)n(C)c1=O was read as Pf growth 48h 0.0%, LASV entry inh 25.0%, HCMV inh -101.3*, Marburg entry inh 20.3%, Pf growth 96h 2.4% and HCV inh 4.8%.
For CN1CCN(c2ccc(NC(=O)c3ccc(-c4ccccc4F)o3)cc2)CC1 the results were Pf growth 48h -55.9%, LASV entry inh inconclusive, HCMV inh 120.7, Marburg entry inh inconclusive, Pf growth 96h inconclusive and HCV inh 10µM*.
Screening COc1ccc(C(=O)Nc2ccc(N3CCN(C)CC3)cc2)cc1 returned Pf growth 48h 107.4%, HCMV inh 43.7, Pf growth 96h 0.0928µM* and HCV inh 18.0%.
For Cc1nc(N)c(C#N)c(-c2cccnc2)c1C the results were Pf growth 48h 5.0%, LASV entry inh 8.8%, HCMV inh -70.4*, Marburg entry inh 17.4%, Pf growth 96h -3.8% and HCV inh 12.9%.
`COc1c(C)cccc1C(=O)Nc1ccc(-c2nc3ccccc3s2)c(Cl)c1` gave LASV entry inh -2.8%[46.1 µM], HCMV inh -18.0 and Marburg entry inh 14.4%[46.1 µM].
For c1ccc2c(c1)C(=Nn1cnnc1)c1ccccc1-2 the results were Pf growth 48h 2.8%, LASV entry inh inconclusive, HCMV inh 28.8, Marburg entry inh 9.6%, Pf growth 96h 11.7µM* and HCV inh inconclusive.
`Cc1ccc(C(=O)N2c3ccc(C)cc3C(C)(c3ccccc3)CC2(C)C)cc1` (stereo not given) gave LASV entry inh 14.6%[46.1 µM] and HCMV inh inconclusive.
CCc1ccc(NC(=O)NCCN2CCc3ccccc3C2)cc1 was read as Pf growth 48h 3.5%, LASV entry inh inconclusive, HCMV inh 72.8, Marburg entry inh -8.1%, Pf growth 96h 2.08µM* and HCV inh -8.1%.
`O=C(Nc1cccc(Cl)c1Cl)c1cc(S(=O)(=O)N2CCC3(CC2)OCCO3)ccc1F` gave LASV entry inh 2.4%[46.1 µM] and HCMV inh -24.1.
Screening Cc1ccc(NC(=O)Cn2cc(S(=O)(=O)N3CCCC3)c(S(=O)(=O)N3CCCC3)c2)cc1C returned LASV entry inh 6.5%[46.1 µM] and HCMV inh 33.1.
`CCOC(=O)CNC(c1ccccc1)c1cc(Br)ccc1NC(=O)c1ccc(Cl)cc1` (stereo not given) gave LASV entry inh inconclusive and HCMV inh -14.0.
Screening CCCc1cc(=O)oc2cc(C)cc(OC(C)C(=O)NCc3cccnc3)c12 (stereo not given) returned Pf growth 48h 8.28µM*, HCMV inh 13.6, Pf growth 96h 4.65µM* and HCV inh -25.7%.
CC(=O)CSc1nnc(-c2ccncc2)n1C was read as LASV entry inh 1.5%, HCMV inh 25.7, Marburg entry inh 7.3%, Pf growth 96h -22.2% and HCV inh 7.3%.
Cc1cc(=O)oc2c3c(cc(OCC(=O)NCc4ccncc4)c12)OC(C)(C)CC3 was read as Pf growth 48h inconclusive, HCMV inh -4.9, Pf growth 96h 10.4µM* and HCV inh inconclusive.
`NC(=S)N/N=C/c1ccccc1` gave Pf growth 48h 7.9%, LASV entry inh 5.7%, HCMV inh -36.4, Marburg entry inh 3.3%, Pf growth 96h inconclusive and HCV inh 2.2%.
Screening O=c1cc(CN2CCN(c3ccc(Cl)c(Cl)c3)CC2)c2ccccc2o1 returned HCMV inh -18.0.
Screening CN(C)S(=O)(=O)N1CCCC(C(=O)c2ccc(-c3ccccc3)c(F)c2)C1 (stereo not given) returned Pf growth 48h inconclusive, LASV entry inh inconclusive, HCMV inh -39.8, Marburg entry inh inconclusive, Pf growth 96h 26.1% and HCV inh 22.4µM*.
For CCCOc1c(Cl)cc(C(=O)Nc2ccc3c(c2)OCO3)cc1OCC the results were LASV entry inh inconclusive, HCMV inh -17.3, Marburg entry inh inconclusive, Pf growth 96h inconclusive and HCV inh 12.6µM*.
Cc1ccc(C(OCC(O)CN2CCCCC2)c2ccccc2)cc1 (stereo not given) was read as Pf growth 48h inconclusive, LASV entry inh -16.0%, HCMV inh -12.4, Marburg entry inh inconclusive, Pf growth 96h inconclusive and HCV inh 7.2%.
For CC(=O)Nc1cccc(NC(=O)CSc2nccn2Cc2ccco2)c1 the results were Pf growth 48h 15.2%, LASV entry inh 12.8%, HCMV inh -70.4*!, Marburg entry inh 14.3%, Pf growth 96h inconclusive and HCV inh -25.2%.
Screening O=C(Nc1ccc(Br)cc1)c1cccc(S(=O)(=O)Nc2cnc3ccccc3c2)c1 returned Pf growth 48h -17.3%, LASV entry inh inconclusive, HCMV inh -23.8, Marburg entry inh 2.82µM*, Pf growth 96h -14.1% and HCV inh inconclusive.
For O=C(Nc1ccc(C(F)(F)F)cc1)c1cc(-c2cccnc2)nc2ccc(Br)cc12 the results were Pf growth 48h 0.37µM*, LASV entry inh -3.3%, HCMV inh inconclusive, Marburg entry inh inconclusive, Pf growth 96h inconclusive and HCV inh -1.5%.
For CCOC(=O)c1cnc(N2CCN(c3cccc(C)c3C)CC2)c2ccccc12 the results were LASV entry inh inconclusive and HCMV inh 33.0.
`COc1ccc(C(=O)C(=NNc2ccccc2)c2ccc(OC)cc2)cc1` gave LASV entry inh -19.8%[46.1 µM], HCMV inh inconclusive, Marburg entry inh inconclusive and HCV inh inconclusive.
`COc1ccc(NC(=O)COCC(=O)Nc2ccc(C)cc2)cc1` gave Pf growth 48h 20.4%, HCMV inh -19.0, Pf growth 96h inconclusive and HCV inh 21.1%.
`COc1cc(C(=O)Nc2nc(C)c(Cc3ccc4c(c3)OCO4)s2)cc(OC)c1OC` gave Pf growth 48h inconclusive, LASV entry inh inconclusive, HCMV inh -1.9, Marburg entry inh -42.4%, Pf growth 96h inconclusive and HCV inh 10µM*.
`CC1CN(C(=O)COC(=O)c2ccc(Cl)c(S(=O)(=O)N3CCCCC3)c2)CC(C)O1` (stereo not given) gave Pf growth 48h -4.9%, LASV entry inh 12.9%[46.1 µM], HCMV inh -4.5, Marburg entry inh -19.4%, Pf growth 96h -16.9% and HCV inh -28.1%.

Assay outcomes: PubChem, National Center for Advancing Translational Sciences (NCATS)
